TWEAK Fn14 block: inhibitors of TWEAK-Fn14 signaling, primary screen, luciferase reporter cells, uHTS; TWEAK-stimulated Fn14 reporter cells, luciferase luminescence, 8 h; inhibition, % at 10 µM; hit rate 2% among 360,000; AID 1159606, 2016; in the data active = inhibition above about 50%
KKLEB cytotox: cytotoxicity in KKLEB CF airway cells, primary screen, cytotoxicity control for CF NF-kB inhibitor project, cell-based, uHTS, fluorescence assay plates | KKLEB CF airway cells viability, ATPlite luminescence, overnight; hits give low values; cells stimulated with P. aeruginosa culture filtrate | activity change (cytotoxicity), % at 5 µM | hit rate 0.36% among 360,000;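 active = corrected activity change at or below -50% at 5 µM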
HIF-2a block: HIF-2a reporter inhibitors, primary screen, luminescence, 786-0 RCC cells; hit rate 0.72% among 360,000; 786-0 RCC cells HIF-2a reporter, luciferase luminescence, overnight; inhibition, % at 18.8 µM;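 active = inhibition of the luminescence signal of 40% or more relative to plate controls, in a single-dose primary screen at 18.75 µM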
TROY signal inh: inhibitors of TROY-driven NF-kB signaling, primary screen, Q293 LMP1-TROYcd cells, NF-kB luciferase, uHTS | Q293 LMP1-TROYcd NF-kB luciferase reporter, 4 h | hit rate 0.98% among 360,000 | inhibition, % at 10 µM;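 active = compounds whose plate-normalised and pattern-corrected inhibition of the luciferase reporter signal at the single screening dose is 50% or more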
Peg3 prom inh: Peg3 promoter-driven luciferase inhibitors, primary screen, cell-based, HeLa, luciferase luminescence | HeLa PEG-Prom luciferase reporter, overnight | hit rate 1.7% among 360,000 | inhibition, % at 20 µM;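 active = inhibition of at least 50% at 20 µM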
CF NFkB inh: inhibitors of PAF-induced NF-kB signaling, primary screen, cell-based, GFP fluorescence, uHTS; KKLEB NF-kB-GFP reporter, GFP fluorescence overnight; inhibition, % at 5 µM; hit rate 0.86% among 360,000; AID 588850, 2011;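 active = at least 50% inhibition at 5 µM, scaled per plate between neutral and stimulator controls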;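 note: PAF is a Pseudomonas aeruginosa culture filtrate used as stimulus; plate controls were PAF-stimulated DMSO wells for no effect and unstimulated DMSO wells for full effect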
* = called active by the depositor. This is a sample that favours compounds with a hit; in the whole collection about 3.9% have one here.

SMILES	TWEAK Fn14 block	KKLEB cytotox	HIF-2a block	TROY signal inh	Peg3 prom inh	CF NFkB inh
CCc1cc(C(=O)N(CCCOC)c2c(N)n(Cc3ccccc3)c(=O)[nH]c2=O)sc1C	2	6	10	71*	7	-21
CCCOC(=O)c1ccc(NC(=O)/C=C/c2cccs2)cc1	32	0	-165	56*	-193	-10
CS(=O)(=O)c1nc(-c2ccccc2)cc(C(F)(F)F)n1	47	-73*	94*	53*	104*	95*
CN(C)S(=O)(=O)Oc1ccc(Cl)cc1C(=O)Nc1cccc(C(F)(F)F)c1	-19	-2	19	-35	18	-4
Cc1ccc(C2C3=C(CC(C)(C)CC3=O)N=C3c4ccccc4C(=O)C32)cc1 (configuration not stated)	58*	-3	30	28	32	24
O=C(O)Cn1cc(/C=C/[N+](=O)[O-])c2ccccc21	-7	11	13	22	4	5
COc1ccc(C(=O)NCc2nnc(SCC(=O)N3CCc4ccccc43)n2C2CCCCC2)cc1	8	-11	5	12	12	5
CC(C)COC(=O)c1ccc2c(c1O)C(=O)c1ccccc1C2=O	71*	-6	-175	29	-225	-2
CC(C)(C)c1ccc(S(=O)(=O)/N=C2\C=C(NS(=O)(=O)c3ccccc3)C(=O)c3ccccc32)cc1	14	-16	-10	11	29	82*
CC(C)CN1CCC(C(=O)NC(c2ccc(F)cc2)c2ccc3ccccc3n2)CC1 (configuration not stated)	4	-5	-36	-8	-16	3
Cc1ccc(NC(=O)CSc2ccccc2NC(=O)c2ccccc2Cl)cc1Cl	73*	-9	-106	17	-23	8
CCN1CCN(c2ccc(S(=O)(=O)N3CCCCC3)cc2NC(=O)/C=C/c2ccc(Cl)cc2)CC1	-22	-9	-2	1	85*	8
Cc1ccc2c(c1)C1(OCCCO1)C(=O)N2CC#N	8	-4	24	10	21	-13
Cc1ccc(S(=O)(=O)n2ccc3c(OCCOCCSCC(NC(=O)OC(C)(C)C)C(=O)O)cccc32)cc1 (configuration not stated)	-7	6	17	33	27	1
COc1cc(NC(=S)NCCC(c2ccccc2)c2ccccc2)c(OC)cc1Cl	30	-4	16	53*	53*	6
Cc1cc(=O)oc(C)c1C(=O)n1nc(C)c2c1C[C@@H]1[C@H]2C1(C)C	7	-4	6	-1	-1	6
COc1ccc(N=[N+]([O-])c2ccc(OC)cc2)cc1	62*	-16	-82	-6	-181	-18
N=c1c(C(=O)NC2CCCCC2)cc2c(=O)n3ccccc3nc2n1Cc1ccc(F)cc1	-24	-5	3	-25	-5	6
COCCn1c(C)cc(C(=O)COC(=O)c2cc3c(s2)CCC3)c1C	12	7	-144	-2	-220	0
CCc1ccc(NC2=CC(=O)C(=O)c3ccccc32)cc1	19	-91*	-112	40	6	96*
CC(C)(C)C(=O)COC(=O)c1c2c(nc3ccccc13)CCC2	-7	4	-14	-13	-6	-1
CCOC(=O)CSC1=NC(=O)/C(=C\c2ccc(OC(C)=O)cc2)S1	-9	1	19	-40	53*	0
Nc1cc(Nc2ccccc2)ccn1	11	-24	4	1	-18	-9
CC(C)c1ccc(C2NC(=O)NC3=C2CCc2ccccc23)cc1 (configuration not stated)	76*	-30	3	55*	-30	26
Cc1cccc(NS(=O)(=O)c2cc(C(=O)OC(C)C(=O)NCc3ccc4c(c3)OCO4)ccc2C)c1 (configuration not stated)	53*	-3	27	29	36	6
SMILES	TWEAK Fn14 block	KKLEB cytotox	HIF-2a block	TROY signal inh	Peg3 prom inh	CF NFkB inh
O=[N+]([O-])c1cc(C(F)(F)F)cc([N+](=O)[O-])c1NCCNC(=S)Nc1ccc(Cl)c(Cl)c1	22	-29	8	58*	53*	42
O=C(CCC1COc2ccccc2O1)NCc1ccccc1 (configuration not stated)	-20	3	15	-14	19	8
CC(C)C1N=C2c3ccccc3N=C(SCC(=O)NCCc3ccc(S(N)(=O)=O)cc3)N2C1=O (configuration not stated)	0	-8	1	-9	0	12
O=C(Oc1c(-c2ccccc2)c(=O)n2c3c(cccc13)CC2)c1cccc([N+](=O)[O-])c1	30	-3	27	47	15	33
CC(=O)OC1COC(n2ccc3ccccc32)C(OC(C)=O)C1OC(C)=O (configuration not stated)	4	-11	23	-2	2	5
O=S(=O)(NCc1ccc(C(F)(F)F)cc1)c1ccc(-n2cnnn2)cc1	-11	-9	8	-12	2	-11
O=C(NOCc1ccccc1)c1ccc(Cl)cc1Cl	82*	0	-50	42	4	1
C=C1C(=O)C23C(O)C1CCC2C12CCCC(C)(COC(C)=O)C1C(O)C3(O)OC2 (configuration not stated)	101*	-91*	93*	77*	107*	91*
CCS(=O)(=O)Nc1cccc(-c2nc3cccnc3s2)c1	23	12	-180	-11	-140	-2
CCOC(=O)NC1(C(F)(F)F)NC(=O)N(Cc2ccco2)C1=O (configuration not stated)	-3	-7	13	33	19	16
CC(C)(C)Nc1ncnc2sc(-c3ccccc3)cc12	71*	-10	-67	50	-11	3
Cc1ccc(/C=N/NC(=O)c2ccncc2)cc1	3	6	-7	-10	4	3
Cc1cc(C)n(CC(O)Cn2c3ccccc3c3ccccc32)n1 (configuration not stated)	-12	-2	1	12	8	-10
CC1(C)OC(=O)C=C[C@]2(C)[C@H]3CC[C@@]4(C)[C@H](c5ccoc5)OC(=O)[C@H]5O[C@]54[C@]3(C)C(=O)C[C@@H]12	8	9	11	-12	2	-13
CN(C)c1ccc(CNc2ccc3c(c2)ncn3C(C)(C)C)cc1	58*	-6	-62	87*	-1	-20
CC(C)(C)c1ccc(-n2nc(C#N)c(Cl)cc2=O)cc1	105*	-101*	92*	89*	104*	91*
Cn1cc(CN2CCN(CCO)CC2)c(-c2ccc(Oc3ccccc3)cc2)n1	3	8	13	13	9	-2
O=C(CCN1C(=O)/C(=C/c2ccccc2Cl)SC1=S)N1CCCC1	37	-4	-11	-27	73*	53*
CN(Cc1ccccc1)C(=O)c1ccc(Nc2nc(C(N)COCc3ccccc3)cs2)nc1 (configuration not stated)	-10	-11	2	18	24	6
O=S(=O)(NCc1ccc(F)cc1)c1ccc2c(c1)OCCO2	8	-3	18	15	16	6
COc1ccc(-n2ncc3c(NCc4cccnc4)ncnc32)cc1	0	-1	-220	-62	-224	-5
CN(C)CCCn1c2c3ccccc3ccc2c2oc(=O)c3ccccc3c21	-32	16	-94	-36	97*	-132

High-throughput results as filed in PubChem BioAssay.
